Our source for the outcome and AC50 values is PubChem BioAssay (EPA / NIEHS).

Activity calls are given as the source filed them. Rule for the calls: active = hit-call score of the fitted dose curve at least 0.9, where 1 is the maximum; inactive = score below 0.9.

This test can be described thus: ATG_SREBP_CIS: Attagene CIS-FACTORIAL HepG2 Assay for human Sterol Regulatory Element Binding (SREBP) (AID 2282962). Particulars: HepG2 Attagene cis-factorial SREBP reporter, mRNA; actives raise or lower the signal. The protocol:
ATG_CIS is a cell-based, multiplexed-readout assay that uses HepG2, a human liver cell line, with measurements taken at 24 hours after chemical dosing in a 24-well plate.ATG_SREBP_CIS is one of 52 assay component(s) measured or calculated from the ATG_CIS assay. It is designed to make measurements of mRNA induction, a form of inducible reporter, as detected with fluorescence intensity signals by Reverse transcription polymerase chain reaction (RT-PCR) and Capillary electrophoresis technology.Data from the assay component ATG_SREBP_CIS was analyzed into 1 assay endpoint. This assay endpoint, ATG_SREBP_CIS, was analyzed with bidirectional fitting relative to DMSO as the negative control and baseline of activity. Using a type of inducible reporter, measures of mRNA for gain or loss-of-signal activity can be used to understand the reporter gene at the transcription factor-level as they relate to the gene SREBF1. Furthermore, this assay endpoint can be referred to as a primary readout, because this assay has produced multiple assay endpoints where this one serves a reporter gene function. To generalize the intended target to other relatable targets, this assay endpoint is annotated to the dna binding intended target family, where the subfamily is basic helix-loop-helix leucine zipper.
Human liver HepG2 cells are transiently transfected with multiple reporter transcription units (MRTUs) in 6-well plates using FuGene 6 reagent (Roche; 3 ml FuGene/1 mg DNA). The MRTU constructs are regulated by a cis-regulating element (promoter). […] A major difference between the CIS and TRANS system is that in CIS activities of endogenous TFs are measured, whereas the TRANS assay evaluates changes in activities of exogenous, chimeric NR-Gal4 proteins. […] At the end of 24 hour incubation, total RNA was isolated using TriZol reagent (Invitrogen). The isolated RNA is then reverse-transcribed using oligo(dT) primer and Mo-MLV reverse transcriptase (Invitrogen) with DNAse I (Ambion) treatment for 30 min. The one-tenth of the produced cDNA was amplified by PCR using Taq DNA polymerase (Invitrogen) and two reporter sequence-specific primers. The PCR products were fluorescently labeled by primer extension with 6-arboxyfluorescein (6-FAM) 5'-labeled reporter sequence-specific primer (2 min at 95 C, 20 s at 68 C and 10 min at 72 C) and these products were digested with 5U of HpaI (New England Biolabs) for 2h at 37 C. The fragments were purified using Qiaquick PCR columns (Qiagen), analyzed on an ABI 3130xL genetic analyzer (Applied Biosystems) with peak positions identified by using a set of X-rhodamine (ROX)-labeled MapMarker1000 molecular weight standards (BioVentures). The raw capillary electrophoresis data was processed using Attagraph software (Attagene).
Take `Cc1cccc(N=Nc2ccc(N(C)C)cc2)c1`: the compound was called inactive.

Regarding `CCC[CH2][Sn]([CH2]CCC)([CH2]CCC)[CH2]CCC`, the AC50 is 2.82 µM (active).

Take `ClCc1ccccc1Cl`: the compound was called inactive.

`NC(=O)c1ccc(N)nc1`: the compound was called inactive.

In the case of `OCCCCO`, the compound was classed as inactive.

With `CCC(C)(C#N)N=NC(C)(C#N)CC` (stereo not given), the outcome was inactive.

For `CCNc1nc(NCC)nc(SC)n1`, the call was inactive.

For the compound `O=C(O)COc1cc(Cl)c(Cl)cc1Cl`, the compound was classed as inactive.

For `N#CCCC(Br)(C#N)CBr` (stereo not given), the compound was called inactive.

Regarding `C=C(C)C(=O)OCCCCOC(=O)C(=C)C`, the compound was called inactive.

Turning to `O=C(Cl)OCCOCCOC(=O)Cl`, the call was inactive.

On to `Clc1cccc(Cl)c1Cl`, for which the outcome was inactive.

Take `CCCCN(CCCCO)N=O`: the call was inactive.

Regarding `CC1CC(=O)O1` (stereo not given), the compound was classed as inactive.

Regarding `O=S(=O)(Oc1ccc(Cl)cc1)c1ccc(Cl)cc1`, the compound was classed as inactive.

Consider `Nc1nc(=S)[nH][nH]1`, for which the result was inactive.

Turning to `O=[N+]([O-])c1cccc2ccccc12`, the compound was called inactive.

For `CC(c1ccccc1)(c1ccc(O)cc1)c1ccc(O)cc1`, the AC50 was 13.2 µM (active).

On to `C=CC(Cl)CCl` (stereo not given), for which the compound was called inactive.

For `NC(=O)CCl`, the outcome was inactive.

With `N#Cc1cccnc1`, the compound was called inactive.

Consider `Nc1cccnc1`, for which the outcome was inactive.

As for `N#Cc1ccncc1`, the outcome was inactive.

Turning to `COc1ccc(N)cc1`, the compound was classed as inactive.

Consider `O=S1OC[C@@H]2[C@H](CO1)[C@]1(Cl)C(Cl)=C(Cl)[C@@]2(Cl)C1(Cl)Cl` (stereo not given in full), for which the result was inactive.

Consider `CN(C1CCCCC1)C1CCCCC1`, for which the outcome was inactive.

In the case of `CCCCC(CC)C(=O)Cl` (stereo not given), the compound was called inactive.

`C=CCOC(N)=O`: the outcome was inactive.

For the compound `O=C(CBr)c1ccc(O)cc1`, the result was inactive.

On to `CN(N=O)c1ccc([N+](=O)[O-])cc1`, for which the outcome was inactive.

Take `O=NN1CCCCCC1`: the call was inactive.

Turning to `O=CCCl`, the AC50 was 26.6 µM (active).

For `CCOP(=S)(OCC)SCSc1cc(Cl)ccc1Cl`, the compound was classed as inactive.

As for `C=CC(F)(C(F)(F)F)C(F)(F)C(F)(F)F` (stereo not given), the outcome was inactive.

Turning to `CC(=O)CN(CC(C)=O)N=O`, the outcome was inactive.

On to `O=[N+]([O-])c1c2ccccc2cc2ccccc12`, for which the compound was classed as inactive.

With `Cl[C@H]1OCCO[C@@H]1Cl`, the outcome was inactive.

For the compound `Cc1cc(C)cc(C)c1`, the outcome was inactive.

As for `C=CCc1ccccc1O`, the call was inactive.

On to `CCOP(=S)(OCC)SCS(=O)(=O)C(C)(C)C`, for which the call was inactive.

For orientation: AC50 means the midpoint of the concentration-response curve, whichever way the signal moves.
